The record followed here is ChEMBL document CHEMBL4513216, “Probing the Open Global Health Chemical Diversity Library for Multistage-Active Starting Points for Next-Generation Antimalarials” (ACS Infect Dis, 2020).

SMILES strings stand for the structures. In all, about 68,000 compounds went through this assay and about 2,700 (4%) showed an effect of 50% or more. For the sample, strong results were picked, then their nearest neighbours and some compounds at random.

The assay deals with Plasmodium berghei. Briefly: Screen against P. berghei liver stage (PbLuc), transformed with Luciferase, at 2uM. The settings on record: tested at 2 uM. It is filed as functional, HepG2.
Turning to `CC1(C)[C@@H]2CC=C(CN3CCCn4nc(C(=O)O)cc4C3)[C@H]1C2`, the INHIBITION is on record as -17.07%.
Then `Cc1cccc(N(C)Cc2cc(=O)n3oc(C)cc3n2)c1`, with 4.91%; and `c1cc(CN2CCC3(CCOCC3COCC3CC3)CC2)ccn1` (configuration not stated), with 50.17%; and `COc1ccccc1CCN1CCCC(CN(C)Cc2cc(C)n[nH]2)C1` (configuration not stated), with -24.74%.
The same measure for `CCOc1ccc(Cl)cc1C1CCCN1` (configuration not stated): -27.75%; for `COc1cccc(CN2CCCC3(CCN(C(=O)N4CCCC4)C3)C2)c1` (configuration not stated): 50.17%; for `CC(C)n1nccc1NC(=O)NCCc1nc2ccc(F)cc2n1C`: 2.9%.
Turning to `CC(CC(=O)Nc1ncn(CC(=O)N2CCCCCC2)n1)C1CC1` (configuration not stated), the INHIBITION is listed as 34.73%.
On to `CC(C)c1nc(CN(C)C(=O)c2ccc(CN3CCCCC3)cc2)cs1`, for which the INHIBITION is 0.31%.
With `Cc1ccc(NC2CCN(C(=O)Cc3ccc(C)s3)CC2)nn1`, the INHIBITION was -19.35%.
Then `CN1C[C@@H](F)[C@@H](OCc2nc3ccc(C#N)cc3[nH]2)C1`, with 52.91%; and `CC(=O)N1CCC(C(=O)N(CC(F)F)c2cccc(Cl)c2)CC1`, with 23.06%; and `CN(C)c1nccc(N(C)Cc2ncnn2C)n1`, with 65.42%.
Then `CC(C)(CNC1CCCN(Cc2ccccc2F)C1)CN1CCOCC1` (configuration not stated), with 18.22%.
As to `CCN1C[C@@H]2C[C@H](C(=O)Nc3ccccc3)[C@H](C1)O2`, the INHIBITION is reported as 37.65%.
The same measure for `Cc1oc(C(=O)O)cc1S(=O)(=O)Nc1cccc(-n2nccc2C)c1`: 37.15%.
Regarding `COc1ccccc1-n1nc(CC(C)C)nc1Cc1nnc(N)s1`, the INHIBITION is -28.44%.
Then `CC(=O)NCCC1CCCCN1S(=O)(=O)c1cccc(Cl)c1` (configuration not stated), with -12.13%.
Then `CN(C)C1CCN(C(=O)CCc2cc(Br)cs2)CC1`, with 41.05%.
The same measure for `Cn1nc2c(cc1=O)CN(Cc1nc(-c3ccco3)no1)CC2`: -0.05%; for `Cc1ccc(NC(=O)C2=CN=S=N2)cc1`: 25.51%.
As for `CN1CC(C(=O)NC2(c3ccc(Cl)cc3)CCOCC2)CC1=O` (configuration not stated), the INHIBITION was 3%.
The same measure for `c1cnc(-c2nc(CN3CCN(CC4CC4)CC3)cs2)nc1`: 24.88%; for `CCN(C)c1ncc2c(c1C(=O)O)CCN(C1CCOC1)C2` (configuration not stated): 54.13%; for `Cc1ccnc(NC(=O)c2[nH]nc(C(C)C)c2Br)c1`: 49.43%.
The same measure for `CNc1cc(C)nc(NC2CCCN(C3Cc4ccccc4C3)C2)n1` (configuration not stated): 8.26%; for `CC(NC(=O)c1cccc(CCC(C)(C)O)c1)c1nnc(N)s1` (configuration not stated): 18.84%; for `Cc1cc(C)nc(NCc2cc3n(n2)CCCN(C(=O)C2CCC2)C3)n1`: -4.53%.
As for `CC(NC(=O)COc1ccccc1I)C1CC1` (configuration not stated), the INHIBITION is -3.87%.
With `Cn1cc(C(=O)N2CCCC(C(=O)CCc3ccccc3)C2)cn1` (configuration not stated), the INHIBITION is on record as 18.12%.
The same measure for `CCn1c(CN2CCCC2)nnc1C1CCN(Cc2ccncc2)CC1`: 54.41%; for `CC(C)(C)C(=O)NCCC(=O)NS(=O)(=O)c1cccc(C#N)c1`: -49%.
The same measure for `CCn1c(C)nnc1SCCNC(=O)c1cnc(N(C)C)nc1C`: -41.73%.
The same measure for `CN(C)CC1(O)CCCN(c2noc(-c3ccccc3)n2)CC1` (configuration not stated): 12.55%; for `CC(C)c1nnc2n1CCN(C(=O)c1ccc(Cn3cccc3)cc1)C2`: 15.08%; for `CCn1c(CN2CCN(C(=O)C3CCC3)CC2)nc2c(F)cccc21`: 10.22%.
For `CCOC(=O)CN(C)C1CCc2ccccc21` (configuration not stated), the INHIBITION turned out to be 44.71%.
For the compound `OC1(CNc2cccc(F)c2)CCNCC1`, the INHIBITION stood at -14.66%.
The same measure for `O=C(O)CCn1ccc(=O)c2cc(F)ccc21`: 55.73%.
The same measure for `COCCNC(=O)C1(c2ccccc2C)CCOCC1`: -88.54%; for `CC[C@H]1CN(C(=O)c2cnc(CN3CCCC3)s2)CC[C@@]1(C)O`: -47.18%.
Consider `Cc1nc(C(C)C)sc1C(=O)N1CCN(C2CCSCC2)CC1`, for which the INHIBITION came to 18.77%.
Then `CS(=O)(=O)Cc1cc(F)ccc1NCc1nnsc1Cl`, with -13.68%; and `Cc1cnn(CC2CCCN2C(=O)c2ccc(C(N)=O)cn2)c1` (configuration not stated), with 40.29%; and `Cc1c(NC(=O)CN2CCN(C3CCCC3)C(=O)C2)cnn1C`, with 17.24%.
The same measure for `Cc1ccc(C(=O)N2CCn3c(COCC4CC4)cnc3C2C)nc1` (configuration not stated): -4.95%; for `CN(C)Cc1nnc(C2CCN(c3ncccc3Cl)CC2)n1C1CC1`: 84.18%; for `CCC1CN(CC(=O)NCCN(CC)CC)c2ccccc2S1` (configuration not stated): 18.23%.
Then `Cc1cc(CN2CCCC(Cn3cncn3)C2)no1` (configuration not stated), with -50.13%; and `CC(C)c1nc(CN(C)C2CCN(CCn3cc(C#N)cn3)C2)no1` (configuration not stated), with 60.09%.
For `CN(C)CCN1CCc2ncc(CN(C)Cc3ccco3)n2CC1`, the INHIBITION turned out to be 52.05%.
The same measure for `CSc1ccc(NCC(=O)NC(=O)NCC(F)(F)F)cc1F`: 18.63%; for `CN(C)CC1CN(c2ncnc3[nH]ccc23)CCO1` (configuration not stated): -35.72%.
Then `O=C1CCC2(CCC(NC3CCOC3)CC2)N1Cc1ccncc1` (configuration not stated), with 56.76%.
The same measure for `Cc1noc([C@H]2C[C@H]3OCC[C@H]3N(S(C)(=O)=O)C2)n1`: 25.58%; for `CC(C)N(C(=O)CCc1cccc(F)c1)C1CCOCC1`: -7.16%.
Take `COc1cc2c(cc1OC)CN(C(=O)NC(C)c1nncn1C)CC2` (configuration not stated): the INHIBITION is reported as -23.92%.
As for `O=C(c1ccncn1)N1CCC[C@]2(C[C@H](OCC3CC3)CO2)C1`, the INHIBITION was 16.78%.
As for `COCCCN1CCN(C(=O)C(c2cccc(F)c2)N(C)C)CC1` (configuration not stated), the INHIBITION is listed as 60.13%.
Regarding `CCN(CC)C(=O)[C@@H]1C[C@H](n2cc(-c3cccc(OC)c3)nn2)CN1`, the INHIBITION was 36.28%.
`C=c1ncsc1=C1NN=C(C2CCCN2C(=O)CCn2ccc(C)n2)O1` (configuration not stated): the INHIBITION is reported as -16.2%.
The same measure for `Cc1noc(C)c1CC(=O)N1CCC(Nc2cccnn2)CC1`: -57.89%.
Take `O=C(c1ccc2c(c1)OCO2)N1CCC[C@]2(C[C@H](OCC3CC3)CO2)C1`: the INHIBITION stood at 10.43%.
The same measure for `CC(=O)N1CC(C)CN(C(=O)c2cccnc2C)c2ccccc21` (configuration not stated): -5.98%; for `O=C(C1=CCCC1)N1C[C@@H]2COC[C@]2(COCC2CC2)C1`: 24.23%.
Then `CCn1ncnc1C(C)Nc1cc(C)c2ccc(SC)cc2n1` (configuration not stated), with -35.22%; and `Cc1noc2ncc(C(=O)N3CCCC3c3ccsc3)cc12` (configuration not stated), with 60.09%.
In the case of `CC(C)S(=O)(=O)N1CCN(C(=O)c2cnn(C)c2Cl)CC1`, the INHIBITION is reported as 12.98%.
Then `O=C(NCC1CC1)c1n[nH]c2c1CNCC2`, with 5.69%; and `Cc1cnn(CC2CCCN2C(=O)Cc2n[nH]c3ccccc23)c1` (configuration not stated), with 3.9%.
Take `CC(=O)N1CCC(C(=O)N2CCOC(CC3CCCCC3)C2)CC1` (configuration not stated): the INHIBITION is 38.49%.
The same measure for `CN(C(=O)C1CCN(Cc2cnc3ccccn23)CC1)c1ccccc1`: 4.07%; for `OC(CNCc1nnc2ccccn12)c1ccc2c(c1)OCO2` (configuration not stated): 31.54%.
The same measure for `CN(C)CCn1ccnc1C1CCCN(c2nccc3ccccc23)C1` (configuration not stated): 49.94%; for `CN(C)c1ncccc1CNC(=O)N(Cc1ccccc1F)C1CC1`: -20.35%; for `CN(C)C(=O)[C@@H]1C[C@@H]2CCN(Cc3ccncc3)C[C@@H]2O1`: 37.6%.
The same measure for `C=C(C)CNC(=O)C1CCC(=O)N(C2CCCC2)C1` (configuration not stated): 2.52%; for `O=C(CSc1ccccn1)N1CCN(CCO)[C@@H]2CS(=O)(=O)C[C@@H]21`: 67.28%; for `CCN1CC(COC(=O)c2cc(C)nn2CC)CC1=O` (configuration not stated): 3.46%.
`COc1ccc(C(=O)NCCCNc2ncccn2)c(OC)c1`: the INHIBITION was 48.21%.
With `Cc1nc2c(c(N(C)C)n1)CCN(C(=O)c1sccc1S(N)(=O)=O)C2`, the INHIBITION worked out at -22.79%.
The same measure for `CC(C)CCN1C[C@@H]2C[C@H](C(=O)Nc3ccccc3)[C@H](C1)O2`: 73.15%; for `Cc1ccc(C(=O)N2C[C@H]3CCC[C@@]3(COCC3CCOCC3)C2)o1`: -35.36%; for `O=C(Cc1ccsc1)N1CCC(Cn2cc(CCO)nn2)CC1`: 12.57%.
The same measure for `O=C(Cc1ccc(CO)cc1)N1CCN(CC2CC2)[C@@H]2CS(=O)(=O)C[C@@H]21`: 63.46%.
Regarding `CSc1ccccc1-n1ccnc1-c1cn(C2CCNCC2)nn1`, the INHIBITION came to 14.55%.
Then `O=S1(=O)c2cccnc2OC(COc2ccccc2)CN1CC1CC1` (configuration not stated), with 22.01%.
The same measure for `Cc1nc2c(c(N3CCCC(OCc4ccccn4)C3)n1)CCNCC2` (configuration not stated): 20.71%; for `CCCc1cc(CNC2CCN(c3cc(C(C)C)nc(C)n3)CC2)on1`: -8.34%; for `O=C(c1cscn1)N1CCC2(CN(Cc3ccncc3)C2)C1`: 55.66%.
The same measure for `Cc1ccc(-c2cn[nH]c2C2CCCN(c3ccnc(C)n3)C2)cc1` (configuration not stated): -8.3%.
Take `O=C1NCCN(Cc2cccnc2)C1CC(=O)N1CCc2n[nH]cc2C1` (configuration not stated): the INHIBITION is -3.25%.
The same measure for `CCCNC(=O)[C@@H]1CCCN1[C@@H](C(=O)NC)C1CC1`: 40.28%; for `Cc1nn(CC(C)C)c(N(C)C)c1CNCc1ccnn1C`: 9.97%; for `CC(C)NC(=O)[C@@]12CCO[C@@H]1CCN(Cc1ccco1)C2`: 16.63%.
The same measure for `CC1=Nc2c(c(=O)[nH]n2C2CCCCC2)C(c2cccnc2)S1` (configuration not stated): -30.12%.
The same measure for `Brc1cnc(NCCCOCC2CCOC2)nc1` (configuration not stated): 20.3%.
As for `Cc1cnc(NCc2ccncc2)nc1-c1cnn(C)c1`, the INHIBITION was 72.34%.
As to `c1ccc(N2CC[C@@H]3CN(Cc4ccncc4)CCO[C@@H]3C2)cc1`, the INHIBITION came to -19.36%.
The same measure for `CCN(CCSc1ccccc1)C(=O)c1cn(C2CCC(N)CC2)nn1` (configuration not stated): 50.61%; for `Cn1cnc(-c2ccc(F)cc2)c1NC(=O)CCNC(=O)C(C)(C)C`: 37.66%; for `Cn1cnnc1SC1CCc2ccccc2NC1=O` (configuration not stated): 21.31%.
As for `Cc1cccc(N2CCC3(CCCN3Cc3cnn(C)c3C)CC2)n1`, the INHIBITION turned out to be 11.33%.
The same measure for `CCOC(=O)N1CCN(C(=O)c2cc(-c3ccc(C)cc3)on2)CC1`: 21.28%; for `c1coc(CN2CCO[C@@]3(CCC[C@@H]3COCc3nccs3)C2)c1`: 54.25%; for `COC(=O)C(CCSC)NC(=O)Cc1c(C)nn(-c2ccccc2)c1C` (configuration not stated): -60.22%.
Then `CCc1nc(CCNC(=O)NC2CC(=O)N(C(C)(C)C)C2)cs1` (configuration not stated), with 3.62%.
